Measurements reported in article PMC7862700, “An all-to-all approach to the identification of sequence-specific readers for epigenetic DNA modifications on cytosine”.

Tests used:
Assay in all cases: DAPPL (digital affinity profiling via proximity ligation, sequencing); 10 mM Tris-HCl pH 7.5, 50 mM NaCl, 1 mM DTT, 4% glycerol, room temperature, 30 min; GST-TFs on glutathione beads, 16-mer random dsDNA library, 0.1% formaldehyde crosslink after washing; high values mean tight binding
FLI1 = biological target: T1, FLI1 (Homo sapiens, UniProt Q01543 1-452); settings: protein: recombinant; tags: N-terminal GST; dsDNA, one strand shown
T1 sequence: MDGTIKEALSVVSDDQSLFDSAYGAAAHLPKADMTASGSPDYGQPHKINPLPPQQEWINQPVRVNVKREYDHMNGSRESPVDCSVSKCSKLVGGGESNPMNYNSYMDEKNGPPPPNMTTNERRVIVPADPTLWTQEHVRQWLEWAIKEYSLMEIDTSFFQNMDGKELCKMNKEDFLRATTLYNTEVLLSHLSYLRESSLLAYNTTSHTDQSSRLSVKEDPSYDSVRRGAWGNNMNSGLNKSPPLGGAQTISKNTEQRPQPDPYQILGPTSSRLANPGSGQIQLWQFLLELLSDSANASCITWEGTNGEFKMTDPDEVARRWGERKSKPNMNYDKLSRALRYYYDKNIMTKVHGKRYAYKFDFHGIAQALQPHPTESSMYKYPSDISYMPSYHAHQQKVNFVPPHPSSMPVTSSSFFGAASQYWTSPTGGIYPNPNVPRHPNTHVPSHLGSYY
Procedure, shortened: (§1)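 Binding signal is defined as a hexamer's read frequency for one factor over its frequency for the tag-only sample. To obtain reads, GST-fused human transcription factors were expressed in yeast, captured on glutathione beads, barcoded with DNA and pooled with that sample. Pools met 200 nmole of a 16-mer random double-stranded DNA library in Tris/NaCl/DTT/glycerol buffer for 30 min at room temperature before washing, 0.1% formaldehyde crosslinking, proximity ligation (BsaI/T4 ligase, 1 h, 37 °C), PCR and Illumina NextSeq500 sequencing.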

ELK1 = biological target: T2, ELK1 (Homo sapiens, UniProt P19419 1-428); settings: protein: recombinant; tags: N-terminal GST; dsDNA, one strand shown
T2 sequence: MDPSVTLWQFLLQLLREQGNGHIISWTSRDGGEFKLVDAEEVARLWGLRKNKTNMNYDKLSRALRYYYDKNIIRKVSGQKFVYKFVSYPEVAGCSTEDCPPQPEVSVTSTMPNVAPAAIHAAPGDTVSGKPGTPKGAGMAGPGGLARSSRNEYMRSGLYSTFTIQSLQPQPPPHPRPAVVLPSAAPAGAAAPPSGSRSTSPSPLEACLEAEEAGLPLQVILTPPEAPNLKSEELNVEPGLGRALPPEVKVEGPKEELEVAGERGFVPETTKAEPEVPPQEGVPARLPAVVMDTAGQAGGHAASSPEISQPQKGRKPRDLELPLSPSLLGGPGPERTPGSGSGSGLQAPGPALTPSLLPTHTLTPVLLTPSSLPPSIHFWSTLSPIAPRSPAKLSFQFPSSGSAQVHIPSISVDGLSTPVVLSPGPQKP
Procedure, shortened: as §1

GABPA = biological target: T3, GABPA (Homo sapiens, UniProt Q06546 1-454); settings: protein: recombinant; tags: N-terminal GST; dsDNA, one strand shown
T3 sequence: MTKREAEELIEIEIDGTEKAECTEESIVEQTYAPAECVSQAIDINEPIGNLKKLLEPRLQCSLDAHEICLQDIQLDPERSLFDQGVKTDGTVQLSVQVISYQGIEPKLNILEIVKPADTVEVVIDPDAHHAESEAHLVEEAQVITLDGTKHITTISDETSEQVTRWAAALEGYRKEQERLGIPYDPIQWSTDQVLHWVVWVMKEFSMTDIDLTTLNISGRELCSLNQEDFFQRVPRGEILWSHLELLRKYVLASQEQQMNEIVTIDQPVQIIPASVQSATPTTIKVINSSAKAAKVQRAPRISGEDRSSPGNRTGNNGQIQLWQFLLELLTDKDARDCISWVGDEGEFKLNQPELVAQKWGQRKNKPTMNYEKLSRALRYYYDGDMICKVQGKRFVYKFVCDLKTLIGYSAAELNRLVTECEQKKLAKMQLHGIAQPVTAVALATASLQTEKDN
Procedure, shortened: as §1

ERG = biological target: T4, ERG (Homo sapiens, UniProt P11308 1-479); settings: protein: recombinant; tags: N-terminal GST; dsDNA, one strand shown
T4 sequence: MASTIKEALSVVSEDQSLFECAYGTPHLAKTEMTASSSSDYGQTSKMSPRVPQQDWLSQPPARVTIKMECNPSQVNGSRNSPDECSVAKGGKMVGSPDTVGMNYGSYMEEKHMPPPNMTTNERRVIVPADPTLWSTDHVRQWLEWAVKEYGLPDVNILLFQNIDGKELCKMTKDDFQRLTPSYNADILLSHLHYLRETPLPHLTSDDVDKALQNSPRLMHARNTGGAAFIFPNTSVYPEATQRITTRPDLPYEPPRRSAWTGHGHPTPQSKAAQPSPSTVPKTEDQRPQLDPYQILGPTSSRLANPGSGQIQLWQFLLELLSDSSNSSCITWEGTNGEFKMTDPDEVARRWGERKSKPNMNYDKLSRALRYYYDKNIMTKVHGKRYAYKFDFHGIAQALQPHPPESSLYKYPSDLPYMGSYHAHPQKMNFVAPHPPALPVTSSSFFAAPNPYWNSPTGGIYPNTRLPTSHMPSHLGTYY
Procedure, shortened: as §1

ELF1 = ELF1 (Homo sapiens, UniProt P32519 1-619); settings: protein: recombinant; tags: N-terminal GST; dsDNA, one strand shown
Sequence of ELF1 (P32519 whole entry): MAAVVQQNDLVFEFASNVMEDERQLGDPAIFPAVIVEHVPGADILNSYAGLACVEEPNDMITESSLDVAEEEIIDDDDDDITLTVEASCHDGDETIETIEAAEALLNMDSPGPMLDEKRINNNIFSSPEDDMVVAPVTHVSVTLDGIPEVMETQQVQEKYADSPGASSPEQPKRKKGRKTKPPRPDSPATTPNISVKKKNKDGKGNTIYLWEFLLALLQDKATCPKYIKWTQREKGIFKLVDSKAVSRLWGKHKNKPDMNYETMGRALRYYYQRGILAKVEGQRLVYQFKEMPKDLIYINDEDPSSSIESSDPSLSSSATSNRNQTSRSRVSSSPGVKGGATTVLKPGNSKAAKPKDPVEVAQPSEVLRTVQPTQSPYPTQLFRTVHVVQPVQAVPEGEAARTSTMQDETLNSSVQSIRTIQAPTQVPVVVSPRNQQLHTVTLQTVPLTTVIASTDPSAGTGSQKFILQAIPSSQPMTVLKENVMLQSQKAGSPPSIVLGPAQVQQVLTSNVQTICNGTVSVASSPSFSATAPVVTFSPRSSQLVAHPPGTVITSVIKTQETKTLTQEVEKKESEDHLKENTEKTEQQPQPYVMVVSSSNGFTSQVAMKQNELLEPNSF
Procedure, shortened: as §1

EHF = biological target: T5, EHF (Homo sapiens, UniProt Q9NZC4 1-300); settings: protein: recombinant; tags: N-terminal GST; dsDNA, one strand shown
T5 sequence: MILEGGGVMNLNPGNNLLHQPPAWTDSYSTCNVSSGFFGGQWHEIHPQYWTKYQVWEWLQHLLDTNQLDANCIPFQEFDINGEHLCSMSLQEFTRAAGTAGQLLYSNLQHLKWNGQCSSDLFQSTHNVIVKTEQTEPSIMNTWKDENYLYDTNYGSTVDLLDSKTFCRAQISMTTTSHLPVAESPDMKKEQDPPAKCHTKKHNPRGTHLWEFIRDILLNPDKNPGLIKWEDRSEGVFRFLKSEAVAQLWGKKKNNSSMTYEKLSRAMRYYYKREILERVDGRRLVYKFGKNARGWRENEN
Procedure, shortened: as §1

SPI1 = SPI1 (Homo sapiens, UniProt P17947 1-270); settings: protein: recombinant; tags: N-terminal GST; dsDNA, one strand shown
Procedure, shortened: as §1

SPIB = SPIB (Homo sapiens, UniProt Q01892 1-262); settings: protein: recombinant; tags: N-terminal GST; dsDNA, one strand shown
Sequence of SPIB (Q01892 whole entry): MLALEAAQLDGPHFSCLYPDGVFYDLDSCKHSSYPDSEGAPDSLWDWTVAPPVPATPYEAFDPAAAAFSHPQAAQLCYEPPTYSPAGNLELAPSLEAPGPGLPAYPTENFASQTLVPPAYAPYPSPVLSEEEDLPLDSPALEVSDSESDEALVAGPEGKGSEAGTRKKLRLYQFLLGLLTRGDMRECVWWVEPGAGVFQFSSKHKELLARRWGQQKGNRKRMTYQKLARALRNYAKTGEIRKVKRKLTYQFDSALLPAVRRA
Procedure, shortened: as §1

ELK3 = biological target: T6, ELK3 (Homo sapiens, UniProt P41970 1-407); settings: protein: recombinant; tags: N-terminal GST; dsDNA, one strand shown
T6 sequence: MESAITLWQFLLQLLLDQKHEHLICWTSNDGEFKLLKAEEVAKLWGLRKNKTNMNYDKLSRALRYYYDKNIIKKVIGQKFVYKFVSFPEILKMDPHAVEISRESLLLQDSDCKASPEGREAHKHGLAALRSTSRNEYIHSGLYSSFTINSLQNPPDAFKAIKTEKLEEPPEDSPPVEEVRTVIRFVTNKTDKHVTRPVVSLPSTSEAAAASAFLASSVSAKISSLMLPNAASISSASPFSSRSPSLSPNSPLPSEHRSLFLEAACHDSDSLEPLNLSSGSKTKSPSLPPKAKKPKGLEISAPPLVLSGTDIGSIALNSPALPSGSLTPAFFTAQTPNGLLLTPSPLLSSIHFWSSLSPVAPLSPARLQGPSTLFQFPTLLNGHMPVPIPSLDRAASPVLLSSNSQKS
Procedure, shortened: as §1

FEV = biological target: T7, FEV (Homo sapiens, UniProt Q99581 1-238); settings: protein: recombinant; tags: N-terminal GST; dsDNA, one strand shown
T7 sequence: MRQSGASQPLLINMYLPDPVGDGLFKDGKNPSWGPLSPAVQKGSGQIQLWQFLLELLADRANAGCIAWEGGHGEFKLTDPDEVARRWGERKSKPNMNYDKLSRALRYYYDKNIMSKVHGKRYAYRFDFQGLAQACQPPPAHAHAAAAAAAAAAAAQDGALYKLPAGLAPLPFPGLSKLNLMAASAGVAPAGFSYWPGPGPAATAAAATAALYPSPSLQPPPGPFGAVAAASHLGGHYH
Procedure, shortened: as §1

ETV5 = ETV5 (Homo sapiens, UniProt P41161 1-510); settings: protein: recombinant; tags: N-terminal GST; dsDNA, one strand shown
Sequence of ETV5 (P41161 whole entry): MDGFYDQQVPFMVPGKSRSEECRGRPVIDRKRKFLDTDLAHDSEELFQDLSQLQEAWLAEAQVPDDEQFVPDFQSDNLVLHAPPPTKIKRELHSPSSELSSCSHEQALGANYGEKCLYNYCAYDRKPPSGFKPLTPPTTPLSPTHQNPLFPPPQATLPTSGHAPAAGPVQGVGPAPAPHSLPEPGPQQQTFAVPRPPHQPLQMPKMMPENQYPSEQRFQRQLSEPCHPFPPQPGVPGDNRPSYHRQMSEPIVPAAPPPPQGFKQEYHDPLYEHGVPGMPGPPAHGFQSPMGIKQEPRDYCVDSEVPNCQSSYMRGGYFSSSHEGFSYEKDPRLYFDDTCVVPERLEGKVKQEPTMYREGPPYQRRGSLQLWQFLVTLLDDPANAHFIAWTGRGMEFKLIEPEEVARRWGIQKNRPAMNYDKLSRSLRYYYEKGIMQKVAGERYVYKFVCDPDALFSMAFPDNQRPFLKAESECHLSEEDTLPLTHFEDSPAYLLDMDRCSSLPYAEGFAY
Procedure, shortened: as §1

HSF1 = HSF1 (Homo sapiens, UniProt Q00613 1-529); settings: protein: recombinant; tags: N-terminal GST; chain copies: 3; dsDNA, one strand shown
Sequence of HSF1 (Q00613 whole entry): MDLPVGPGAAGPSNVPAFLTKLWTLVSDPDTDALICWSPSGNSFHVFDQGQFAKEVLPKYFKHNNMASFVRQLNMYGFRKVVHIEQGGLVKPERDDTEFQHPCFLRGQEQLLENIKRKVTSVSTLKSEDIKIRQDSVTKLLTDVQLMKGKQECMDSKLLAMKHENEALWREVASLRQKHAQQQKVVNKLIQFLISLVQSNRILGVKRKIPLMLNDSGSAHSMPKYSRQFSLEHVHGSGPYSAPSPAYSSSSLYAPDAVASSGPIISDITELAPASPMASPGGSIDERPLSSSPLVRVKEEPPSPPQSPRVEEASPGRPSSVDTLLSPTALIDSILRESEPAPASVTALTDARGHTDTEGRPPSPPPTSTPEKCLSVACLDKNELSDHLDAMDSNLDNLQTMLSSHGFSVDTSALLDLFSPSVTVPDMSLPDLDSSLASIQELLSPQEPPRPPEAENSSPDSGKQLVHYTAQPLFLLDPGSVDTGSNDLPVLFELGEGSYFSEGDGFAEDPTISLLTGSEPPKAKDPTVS
Procedure, shortened: as §1

SPIC = biological target: T8, SPIC (Homo sapiens, UniProt Q8N5J4 1-248); settings: protein: recombinant; tags: N-terminal GST; dsDNA, one strand shown
T8 sequence: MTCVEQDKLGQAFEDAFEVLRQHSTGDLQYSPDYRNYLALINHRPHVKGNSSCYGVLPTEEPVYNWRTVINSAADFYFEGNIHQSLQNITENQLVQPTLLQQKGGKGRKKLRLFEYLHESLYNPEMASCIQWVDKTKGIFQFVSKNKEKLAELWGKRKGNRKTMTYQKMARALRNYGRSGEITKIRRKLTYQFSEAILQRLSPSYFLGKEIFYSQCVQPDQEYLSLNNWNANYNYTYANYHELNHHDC
Procedure, shortened: as §1

ELF4 = ELF4 (Homo sapiens, UniProt Q99607 1-663); settings: protein: recombinant; tags: N-terminal GST; dsDNA, one strand shown
Sequence of ELF4 (Q99607 whole entry): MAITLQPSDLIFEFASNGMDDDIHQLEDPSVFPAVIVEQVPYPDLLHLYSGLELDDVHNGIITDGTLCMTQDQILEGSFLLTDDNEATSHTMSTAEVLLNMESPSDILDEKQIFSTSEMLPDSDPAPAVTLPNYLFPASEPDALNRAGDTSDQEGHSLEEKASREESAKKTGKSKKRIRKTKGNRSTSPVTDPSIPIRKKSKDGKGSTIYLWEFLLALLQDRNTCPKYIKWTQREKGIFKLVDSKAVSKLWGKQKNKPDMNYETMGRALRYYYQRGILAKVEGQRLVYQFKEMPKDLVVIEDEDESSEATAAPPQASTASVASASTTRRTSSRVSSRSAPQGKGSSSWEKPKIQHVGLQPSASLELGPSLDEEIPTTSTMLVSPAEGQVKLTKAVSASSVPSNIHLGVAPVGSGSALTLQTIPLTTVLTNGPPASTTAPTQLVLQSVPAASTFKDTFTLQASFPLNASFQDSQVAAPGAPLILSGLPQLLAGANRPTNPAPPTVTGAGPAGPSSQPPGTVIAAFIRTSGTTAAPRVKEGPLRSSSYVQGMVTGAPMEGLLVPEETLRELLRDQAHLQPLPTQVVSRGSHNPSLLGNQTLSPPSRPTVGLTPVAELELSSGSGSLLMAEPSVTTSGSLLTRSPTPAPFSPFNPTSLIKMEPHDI
Procedure, shortened: as §1

ELK4 = biological target: T9, ELK4 (Homo sapiens, UniProt P28324-2 1-405); settings: protein: recombinant; tags: N-terminal GST; dsDNA, one strand shown
T9 sequence: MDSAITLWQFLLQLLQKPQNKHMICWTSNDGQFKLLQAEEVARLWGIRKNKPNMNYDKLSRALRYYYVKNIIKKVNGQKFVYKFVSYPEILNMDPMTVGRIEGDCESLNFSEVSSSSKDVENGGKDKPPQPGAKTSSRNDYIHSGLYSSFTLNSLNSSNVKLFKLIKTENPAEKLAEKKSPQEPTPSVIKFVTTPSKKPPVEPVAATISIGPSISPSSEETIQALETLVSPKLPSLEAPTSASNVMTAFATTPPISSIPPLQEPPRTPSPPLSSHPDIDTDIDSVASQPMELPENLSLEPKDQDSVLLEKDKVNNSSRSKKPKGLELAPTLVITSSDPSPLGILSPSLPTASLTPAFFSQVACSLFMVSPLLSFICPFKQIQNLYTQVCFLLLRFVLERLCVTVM
Procedure, shortened: as §1

ETV2 = biological target: T10, ETV2 (Homo sapiens, UniProt O00321 1-342); settings: protein: recombinant; tags: N-terminal GST; dsDNA, one strand shown
T10 sequence: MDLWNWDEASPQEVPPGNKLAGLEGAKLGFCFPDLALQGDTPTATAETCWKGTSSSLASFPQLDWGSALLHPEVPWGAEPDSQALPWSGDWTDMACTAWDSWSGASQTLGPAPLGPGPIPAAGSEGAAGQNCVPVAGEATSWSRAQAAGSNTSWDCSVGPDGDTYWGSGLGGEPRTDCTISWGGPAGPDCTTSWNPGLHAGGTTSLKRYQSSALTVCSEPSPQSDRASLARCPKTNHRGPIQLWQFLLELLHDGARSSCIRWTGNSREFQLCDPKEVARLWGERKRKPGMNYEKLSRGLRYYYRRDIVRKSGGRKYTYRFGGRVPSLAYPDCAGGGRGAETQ
Procedure, shortened: as §1

ELF3 = biological target: T11, ELF3 (Homo sapiens, UniProt P78545 1-371); settings: protein: recombinant; tags: N-terminal GST; dsDNA, one strand shown
T11 sequence: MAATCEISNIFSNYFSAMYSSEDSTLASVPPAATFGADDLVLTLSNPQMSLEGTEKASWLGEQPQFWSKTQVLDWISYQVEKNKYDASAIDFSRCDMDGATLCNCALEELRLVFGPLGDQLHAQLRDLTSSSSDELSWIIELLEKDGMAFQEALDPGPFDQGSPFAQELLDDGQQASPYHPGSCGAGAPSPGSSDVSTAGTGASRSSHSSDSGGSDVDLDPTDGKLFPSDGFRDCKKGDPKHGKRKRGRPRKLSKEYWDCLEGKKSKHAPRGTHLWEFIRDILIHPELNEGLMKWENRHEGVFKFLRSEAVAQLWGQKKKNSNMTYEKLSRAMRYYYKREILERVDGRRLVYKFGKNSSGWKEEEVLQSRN
Procedure, shortened: as §1

CRX = CRX (Homo sapiens, UniProt O43186 1-299); settings: protein: recombinant; tags: N-terminal GST; dsDNA, one strand shown
Sequence of CRX (O43186 whole entry): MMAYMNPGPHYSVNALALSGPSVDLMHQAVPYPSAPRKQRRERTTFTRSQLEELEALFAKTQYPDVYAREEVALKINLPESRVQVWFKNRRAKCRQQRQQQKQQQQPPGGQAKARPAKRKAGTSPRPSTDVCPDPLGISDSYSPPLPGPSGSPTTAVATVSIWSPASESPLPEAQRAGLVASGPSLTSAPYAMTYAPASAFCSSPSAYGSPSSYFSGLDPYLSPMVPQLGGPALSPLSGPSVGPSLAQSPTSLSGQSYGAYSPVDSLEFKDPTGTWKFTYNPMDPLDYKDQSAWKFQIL
Procedure, shortened: as §1

ETV1 = ETV1 (Homo sapiens, UniProt P50549 1-477); settings: protein: recombinant; tags: N-terminal GST; dsDNA, one strand shown
Sequence of ETV1 (P50549 whole entry): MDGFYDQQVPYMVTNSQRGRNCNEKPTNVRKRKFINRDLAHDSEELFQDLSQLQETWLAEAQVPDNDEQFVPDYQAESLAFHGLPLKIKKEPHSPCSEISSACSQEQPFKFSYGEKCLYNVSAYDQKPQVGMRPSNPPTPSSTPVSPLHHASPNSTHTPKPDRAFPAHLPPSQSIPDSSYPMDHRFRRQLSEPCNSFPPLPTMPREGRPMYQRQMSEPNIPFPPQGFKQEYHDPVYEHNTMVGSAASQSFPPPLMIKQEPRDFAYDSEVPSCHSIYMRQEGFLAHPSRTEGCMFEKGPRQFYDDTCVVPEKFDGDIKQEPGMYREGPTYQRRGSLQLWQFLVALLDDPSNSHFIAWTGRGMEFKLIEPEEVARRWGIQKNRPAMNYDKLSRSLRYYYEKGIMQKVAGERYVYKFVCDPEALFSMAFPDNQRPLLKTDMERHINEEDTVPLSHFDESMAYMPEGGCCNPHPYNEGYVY
Procedure, shortened: as §1

## TCTTGG
FLI1
  binding signal: 1.44 fold enrichment (6-mer frequency, TF over GST control)
ELK1
  binding signal: 1.35 fold enrichment (6-mer frequency, TF over GST control)
GABPA
  binding signal: 1.52 fold enrichment (6-mer frequency, TF over GST control)
ERG
  binding signal: 1.38 fold enrichment (6-mer frequency, TF over GST control)
ELF1
  binding signal: 1.28 fold enrichment (6-mer frequency, TF over GST control)
EHF
  binding signal: 1.48 fold enrichment (6-mer frequency, TF over GST control)
SPI1
  binding signal: 1.35 fold enrichment (6-mer frequency, TF over GST control)
SPIB
  binding signal: 1.4 fold enrichment (6-mer frequency, TF over GST control)
ELK3
  binding signal: 1.4 fold enrichment (6-mer frequency, TF over GST control)
FEV
  binding signal: 1.3 fold enrichment (6-mer frequency, TF over GST control)
ETV5
  binding signal: 1.32 fold enrichment (6-mer frequency, TF over GST control)
HSF1
  binding signal: 1.39 fold enrichment (6-mer frequency, TF over GST control)
SPIC
  binding signal: 1.47 fold enrichment (6-mer frequency, TF over GST control)
ELF4
  binding signal: 1.39 fold enrichment (6-mer frequency, TF over GST control)
ELK4
  binding signal: 1.41 fold enrichment (6-mer frequency, TF over GST control)
ETV2
  binding signal: 1.22 fold enrichment (6-mer frequency, TF over GST control)
ELF3
  binding signal: 1.41 fold enrichment (6-mer frequency, TF over GST control)
CRX
  binding signal: 1.32 fold enrichment (6-mer frequency, TF over GST control)
ETV1
  binding signal: 1.23 fold enrichment (6-mer frequency, TF over GST control)
